Source: the supplement of paper PMC10849652
About 7,900 targets were measured; listed, in parts, are those with a hit and a random draw of the rest. About 0.6% of all pairs of compound and target were hits. A number with no mark means an inactive call.

Assays:
Test in all cases: log2 fold change, soluble protein after heating vs DMSO (PISA); higher = thermal stabilisation; K562 cells, 10 uM, 30 min; active = over 0.2 and 3.5 SD of the protein, either way, in both replicates (recomputed)
[1] = compound: CC1=C(C=C(C=C1)NC(=O)C2=CC(=CC=C2)C(C)(C)C#N)NC3=CC4=C(C=C3)N=CN(C4=O)C
Procedure, shortened: (§1)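 K562 cells (2×10^6 cells/mL) were treated with 10 μM compound for 30 min, and aliquots were heated for 3 min over 48°C-58°C. Pooled aliquots were extracted in PBS with 0.5% NP-40 at 4°C, and the supernatant after 21,000xg for 90 min was measured by TMTpro 16plex LC-MS/MS with channel sums equalised. Reported thermal stability, relative to control samples and from duplicates, is a log2 fold change.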

[2] = compound: CC1=C(C=C(C=C1)NC(=O)C2=CC(=CC=C2)N(C)C)NC(=O)C3=CC=C(C=C3)O
Procedure, shortened: as §1

[3] = compound: CC1=CC=C(C=C1)SC2=C3C=C(SC3=CN=C2)C(=O)N
Procedure, shortened: as §1

[4] = compound: CC1=NC(=CC=C1)C2=C(N=C(N2)C(C)(C)C)C3=CC4=NC=CN=C4C=C3
Procedure, shortened: as §1

[5] = compound: CCCCN(Cc1ccc(C(=O)NO)cc1)C(=O)Nc1ccccc1 [Nexturastat A]
Procedure, shortened: as §1

[6] = compound: CCCS(=O)(=O)Nc1ccc(F)c(C(=O)c2c[nH]c3ncc(-c4ccc(Cl)cc4)cc23)c1F [vemurafenib]
Procedure, shortened: as §1

[7] = compound: CCCS(=O)(=O)Nc1ccc(F)c(C(=O)c2c[nH]c3ncc(Cl)cc23)c1F
Procedure, shortened: as §1

[8] = compound: CCCc1cc(C)[nH]c(=O)c1CNC(=O)c1cc(-c2ccnc(N3CCN(C)CC3)c2)cc2c1cnn2C(C)C
Procedure, shortened: as §1

[9] = compound: CCN(CC)Cc1ccc2cc(COC(=O)Nc3ccc(C(=O)NO)cc3)ccc2c1 [givinostat]
Procedure, shortened: as §1

[10] = compound: CCN(CCCOc1ccc2c(Nc3cc(CC(=O)Nc4cccc(F)c4)[nH]n3)ncnc2c1)CCOP(=O)(O)O [barasertib]
Procedure, shortened: as §1

[11] = compound: CC[C@@H]1C(=O)N(C)c2cnc(Nc3ccc(C(=O)NC4CCN(C)CC4)cc3OC)nc2N1C1CCCC1
Procedure, shortened: as §1

[12] = compound: CC[C@@H]1C(=O)N(C)c2cnc(Nc3ccc(C(=O)N[C@H]4CC[C@H](N5CCN(CC6CC6)CC5)CC4)cc3OC)nc2N1C(C)C [volasertib]
Procedure, shortened: as §1

[13] = compound: CC[C@H](C)N1C=C(C2=C(C=C(C=C21)C3=CN=C(C=C3)N4CCNCC4)C(=O)NCC5=C(C=C(NC5=O)C)C)C
Procedure, shortened: as §1

[14] = compound: CC[C@H](C)[C@@H](C(=O)N[C@@H]([C@@H](C)O)C(=O)N[C@@H](CC(C)C)C(=O)[C@]1(CO1)C)NC(=O)[C@H]([C@@H](C)CC)N(C)C(=O)C [epoxomicin]
Procedure, shortened: as §1

[15] = compound: CCn1c(C(=O)N(C2CC2)C2CC2)cc2c3c(ncn3C)c(Nc3cc(C)n(C)n3)nc21
Procedure, shortened: as §1

[16] = compound: CCn1cc(-c2ccnc3[nH]c(-c4cccc(CN(C)C)c4)cc23)c(-c2ccc(NC(=O)N(C)C)cc2)n1
Procedure, shortened: as §1

[17] = compound: CN(C)CC(=O)Nc1ccc2[nH]c(=O)c3ccccc3c2c1
Procedure, shortened: as §1

[18] = compound: CN(CCOC1=CC=C(C=C1)C[C@H]2C(=O)NC(=O)S2)C3=CC=CC=N3 (racemic) [rosiglitazone]
Procedure, shortened: as §1

[19] = compound: CN1C2=C(C3=C1C(=O)N(N=C3)CC4=CC(=CC=C4)N)SC(=C2)S(=O)C
Procedure, shortened: as §1

[20] = compound: CN1CCC(CNc2ccc3ncc(-c4cccc(OC(F)(F)F)c4)n3n2)CC1
Procedure, shortened: as §1

Sequence of UniProt Q8NHZ8 (Q8NHZ8 whole entry, looked up): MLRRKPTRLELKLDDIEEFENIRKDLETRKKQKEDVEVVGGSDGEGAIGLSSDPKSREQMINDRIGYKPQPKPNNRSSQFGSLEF
Sequence of UniProt P46108 (P46108 whole entry, looked up): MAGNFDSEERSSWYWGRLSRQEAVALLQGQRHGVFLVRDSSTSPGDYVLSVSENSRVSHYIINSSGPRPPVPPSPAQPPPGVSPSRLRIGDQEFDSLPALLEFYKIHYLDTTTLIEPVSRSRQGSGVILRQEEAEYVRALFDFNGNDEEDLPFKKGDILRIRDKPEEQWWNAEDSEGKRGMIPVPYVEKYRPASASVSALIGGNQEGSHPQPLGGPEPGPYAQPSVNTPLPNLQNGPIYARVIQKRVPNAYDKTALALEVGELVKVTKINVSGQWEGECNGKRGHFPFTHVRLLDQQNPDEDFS
Sequence of UniProt P12277 (P12277 whole entry, looked up): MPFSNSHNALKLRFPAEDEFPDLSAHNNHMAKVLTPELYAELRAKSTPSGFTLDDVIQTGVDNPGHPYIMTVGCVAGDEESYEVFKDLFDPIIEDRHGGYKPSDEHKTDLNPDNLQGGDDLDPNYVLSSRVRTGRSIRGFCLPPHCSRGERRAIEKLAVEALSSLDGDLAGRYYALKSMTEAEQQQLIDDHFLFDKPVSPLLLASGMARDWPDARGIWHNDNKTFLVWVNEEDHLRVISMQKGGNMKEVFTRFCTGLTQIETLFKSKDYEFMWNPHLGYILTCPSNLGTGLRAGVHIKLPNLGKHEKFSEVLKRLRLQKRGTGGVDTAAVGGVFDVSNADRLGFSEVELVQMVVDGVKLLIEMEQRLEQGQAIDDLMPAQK
Sequence of UniProt P51946 (P51946 whole entry, looked up): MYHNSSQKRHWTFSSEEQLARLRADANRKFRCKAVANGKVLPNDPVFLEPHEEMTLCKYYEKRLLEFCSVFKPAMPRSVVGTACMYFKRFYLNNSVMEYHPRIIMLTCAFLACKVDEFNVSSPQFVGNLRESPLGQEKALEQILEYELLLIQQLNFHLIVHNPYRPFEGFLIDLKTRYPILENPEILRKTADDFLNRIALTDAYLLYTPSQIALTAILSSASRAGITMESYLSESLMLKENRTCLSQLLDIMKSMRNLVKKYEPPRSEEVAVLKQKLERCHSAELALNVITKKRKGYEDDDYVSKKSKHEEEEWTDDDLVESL
Sequence of UniProt Q7KZN9 (Q7KZN9 whole entry, looked up): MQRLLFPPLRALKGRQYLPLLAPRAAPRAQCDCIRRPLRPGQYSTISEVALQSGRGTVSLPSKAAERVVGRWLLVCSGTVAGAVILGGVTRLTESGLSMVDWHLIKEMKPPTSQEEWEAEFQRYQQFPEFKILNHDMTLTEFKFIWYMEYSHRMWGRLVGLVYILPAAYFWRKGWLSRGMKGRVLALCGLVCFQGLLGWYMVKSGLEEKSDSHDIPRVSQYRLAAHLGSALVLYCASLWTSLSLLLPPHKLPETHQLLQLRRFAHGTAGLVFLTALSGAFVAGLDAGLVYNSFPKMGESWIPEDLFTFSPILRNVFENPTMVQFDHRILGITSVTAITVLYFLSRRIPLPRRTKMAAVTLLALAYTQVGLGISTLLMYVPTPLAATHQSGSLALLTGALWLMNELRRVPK
Sequence of UniProt Q99653 (Q99653 whole entry, looked up): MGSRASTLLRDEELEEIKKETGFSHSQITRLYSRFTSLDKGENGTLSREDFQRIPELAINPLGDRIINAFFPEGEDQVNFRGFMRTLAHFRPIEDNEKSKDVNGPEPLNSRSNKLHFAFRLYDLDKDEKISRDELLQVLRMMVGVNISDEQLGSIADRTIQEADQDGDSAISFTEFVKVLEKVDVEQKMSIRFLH
Sequence of UniProt Q8IWV2 (Q8IWV2 whole entry, looked up): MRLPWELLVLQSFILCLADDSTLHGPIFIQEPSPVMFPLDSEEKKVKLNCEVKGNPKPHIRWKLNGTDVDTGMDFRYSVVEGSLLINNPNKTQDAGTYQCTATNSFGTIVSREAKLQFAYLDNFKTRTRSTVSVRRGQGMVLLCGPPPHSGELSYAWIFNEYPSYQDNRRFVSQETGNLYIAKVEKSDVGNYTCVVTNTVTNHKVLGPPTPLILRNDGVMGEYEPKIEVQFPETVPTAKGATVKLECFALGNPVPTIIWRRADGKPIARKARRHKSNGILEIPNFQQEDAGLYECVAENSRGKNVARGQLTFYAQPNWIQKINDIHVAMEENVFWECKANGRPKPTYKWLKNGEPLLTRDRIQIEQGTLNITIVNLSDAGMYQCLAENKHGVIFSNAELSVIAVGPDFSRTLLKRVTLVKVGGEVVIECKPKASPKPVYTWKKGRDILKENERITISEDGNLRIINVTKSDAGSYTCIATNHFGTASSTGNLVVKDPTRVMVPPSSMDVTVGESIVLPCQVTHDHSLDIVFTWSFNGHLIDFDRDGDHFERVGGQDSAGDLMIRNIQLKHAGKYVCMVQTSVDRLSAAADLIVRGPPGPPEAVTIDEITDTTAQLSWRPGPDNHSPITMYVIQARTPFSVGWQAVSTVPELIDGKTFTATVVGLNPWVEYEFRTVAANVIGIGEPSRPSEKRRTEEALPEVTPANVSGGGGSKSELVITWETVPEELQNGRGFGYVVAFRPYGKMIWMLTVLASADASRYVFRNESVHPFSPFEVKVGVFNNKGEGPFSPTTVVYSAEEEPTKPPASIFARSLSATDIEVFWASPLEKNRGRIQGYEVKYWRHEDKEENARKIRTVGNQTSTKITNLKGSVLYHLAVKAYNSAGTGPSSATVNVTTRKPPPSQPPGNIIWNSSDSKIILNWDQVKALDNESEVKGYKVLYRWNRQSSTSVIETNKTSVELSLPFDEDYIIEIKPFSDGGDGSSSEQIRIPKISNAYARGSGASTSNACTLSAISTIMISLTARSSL

Target | log2 fold change [1] | log2 fold change [2] | log2 fold change [3] | log2 fold change [4] | log2 fold change [5] | log2 fold change [6] | log2 fold change [7] | log2 fold change [8] | log2 fold change [9] | log2 fold change [10] | log2 fold change [11] | log2 fold change [12] | log2 fold change [13] | log2 fold change [14] | log2 fold change [15] | log2 fold change [16] | log2 fold change [17] | log2 fold change [18] | log2 fold change [19] | log2 fold change [20]
CKB (UniProt P12277) | 0.016 | -0.006 | -0.008 | 0.016 | -0.032 | 0 | 0.015 | -0.016 | -0.013 | -0.002 | 0.002 | 0.265 (active) | 0.008 | 0.044 | 0.01 | -0.108 | 0.009 | 0.03 | -0.111 | -0.056
CDC26 (UniProt Q8NHZ8) | -0.026 | 0.029 | -0.025 | 0.021 | 0.067 | 0.534 (active) | -0.048 | 0.056 | 0.056 | 0.007 | 0.06 | 0.037 | -0.068 | -0.031 | 0.085 | 0.003 | 0.158 | -0.008 | 0.107 | 0.131
COX15 (UniProt Q7KZN9) | 0.05 | 0.024 | 0.001 | 0.003 | -0.113 | 0.005 | 0.015 | -0.077 | -0.008 | 0.009 | 0.057 | 0.023 | -0.037 | -0.018 | 0.05 | 0.021 | 0.006 | 0.085 | -0.044 | -0.015
CHP1 (UniProt Q99653) | -0.048 | -0.016 | -0.112 | 0.021 | 0.016 | 0.141 | -0.042 | 0.008 | -0.035 | 0.009 | -0.069 | -0.036 | 0.033 | 0.061 | -0.006 | -0.007 | 0.063 | -0.005 | 0.034 | -0.028
CRK (UniProt P46108) | -0.814 (active) | -0.019 | 0.015 | 0.091 | -0.006 | 0.048 | 0.009 | -0.008 | 0.002 | 0.046 | -0.059 | -0.085 | 0.005 | 0.026 | 0.002 | -0.039 | 0.002 | 0.033 | -0.028 | -0.022
CCNH (UniProt P51946) | -0.023 | 0.007 | -0.015 | -0.056 | -0.002 | 0.003 | 0.018 | -0.029 | -0.007 | 0.031 | -0.034 | -0.028 | 0.021 | -0.024 | -0.004 | 0.046 | -0.019 | -0.001 | -0.069 | 0.005
CNTN4 (UniProt Q8IWV2) | -0.053 | 0 | 0.035 | -0.244 | 0.342 | -0.038 | 0.058 | 0.364 | 0.278 | 0.055 | -0.016 | -0.14 | -0.084 | 0.149 | -0.208 | -0.157 | 0 | -0.021 | -0.077 | -0.102
